From PubChem
Calpain2 inh: inhibitors of pig calpain II; 0.37% of 220,000 active; purified calpain II, fluorogenic peptide substrate, 30 min; inhibition, % at 16 µM;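 active = inhibition above about 50%, limit read from the data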
aDG glyco up: alpha-DG glycosylation activation | Pro5-aDG cells, alpha-DG glycosylation AlphaScreen (IIH6); 0% Pro5, 100% B10-LARGE cell signal | activation, % at 10 µM | 0.22% of 360,000 active | AID 624168;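 active = activation of at least 8% versus controls, or a plate z-score of at least 8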;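 also: Pro5 are CHO cells carrying HIG-tagged alpha-DG that lacks glycosylation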
Cardio protect: modulators protecting cardiomyocytes from myocardial damage; H9c2 cardiomyocytes, H2O2 injury protection, ATPLite, 2 h; protection from H2O2 cell death, % at 20 µM; 0.63% of 360,000 active; AID 588492;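 active = compounds giving at least 50% protection of heart cells from peroxide-induced death in the single-dose screen, raw or plate-pattern-corrected value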;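 also: 0% = DMSO wells with peroxide and 100% = DMSO wells without peroxide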
MIN6 prolif: induces beta-cell replication in MIN6 cells; MIN6 cells proliferation, ATPlite luminescence, 48 h; cells starved in 0.2% serum; 100% = growth in 10% serum; proliferation, % at 10 µM; 0.29% of 330,000 active; AID 2380;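 active = compounds whose signal lies at least 3.5 SD above the mean of all wells on their plate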;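 also: 0% = DMSO-treated cells in low-serum medium and 100% = 10% serum control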
FAS-TE inh: FAS thioesterase (human) inhibition. recombinant FAS-TE, OMFH fluorogenic substrate, fluorescence endpoint. inhibition, % at 15 µM. 0.67% of 360,000 active;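 active = compounds whose normalised, plate-corrected inhibition of enzyme fluorescence in the single-dose primary screen is 50% or more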;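 also: 0% = DMSO with enzyme and 100% = substrate without enzyme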
TAG inh: inhibitors of triacylglycerol accumulation. H9c2 cells, Nile Red lipid (TAG) fluorescence; cells loaded with 200 µM oleic acid. inhibition, % at 12.5 µM. 0.66% of 230,000 active. AID 651582;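 active = pattern-corrected inhibition of lipid staining of at least 50% with the nuclear-stain viability signal not falling by more than 50%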;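 also: 0% = DMSO wells and 100% = triacsin C control wells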
FAS-TE inh conf: confirmation of human fatty acid synthase thioesterase inhibitors; 45% of 2,300 active; recombinant FAS-TE, OMFH fluorogenic substrate, fluorescence; shares compounds with FAS-TE inh; inhibition, % at 15 µM;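 active = compounds inhibiting the enzyme by at least 50% at 15 µM in any one of the replicates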;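 also: 0% = enzyme with DMSO only and 100% = wells lacking enzyme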
* = called active by the depositor; · = not tested or not shown. Rows were chosen to be rich in hits. Some 2.3% of all compounds tested hit in one or more screens of this group.

SMILES | Calpain2 inh | aDG glyco up | Cardio protect | MIN6 prolif | FAS-TE inh | TAG inh | FAS-TE inh conf
Cc1cn(CC(=O)NCCNc2ccc([N+](=O)[O-])cn2)c(=O)[nH]c1=O | · | 0 | 9 | · | -1 | -4 | ·
COc1ccc(C(=O)Nc2ccccc2N2CCCCC2)cc1[N+](=O)[O-] | 18 | 0 | -7 | -5 | 57* | · | 31
NC(=O)c1cccc(-c2ccnc3c2CC(C(=O)NCc2cccc(Cl)c2)O3)c1 (centres undefined) | · | 0 | 10 | · | 2 | 1 | ·
COc1cc(OC)c(N(C)S(=O)(=O)c2cccc(C(=O)Nc3nccs3)c2)cc1Cl | · | 1 | 19 | -7 | 66* | 10 | 14
O=C(NCCC1=CCCCC1)C1CCC(CNS(=O)(=O)c2ccccc2)CC1 (centres undefined) | 29 | 0 | 0 | 0 | 0 | · | ·
Cc1ccc(-c2nnc(NC3CCCC3)s2)cc1 | · | 0 | -12 | -4 | -4 | · | ·
O=S(=O)(c1ccccc1)c1nnn2c1nc(NC1CCN(Cc3ccccc3)CC1)c1ccccc12 | · | 0 | -11 | -8 | 82* | · | 79*
COc1cccc(C=Nc2cc(C)cc(C)c2)c1O | 10 | 0 | 12 | 0 | -3 | · | ·
CCCOc1ccc(F)cc1-c1cc(C(=O)NCc2ccccc2)[nH]n1 | · | 1 | -5 | · | 22 | -4 | ·
COc1cc(CNc2nc(C)c([N+](=O)[O-])c(C)c2C#N)cc(OC)c1OC | 13 | 1 | -14 | -3 | 55* | · | 59*
CCCCCCN1C[C@@H](O)[C@H](n2cc(C3CC3)nn2)C[C@@H]1c1ccccc1 | · | 0 | -10 | · | 12 | -7 | ·
Cc1sc(NC(=O)c2cccs2)nc1-c1ccccc1 | 7 | 1 | -5 | -5 | 19 | 29 | ·
COc1ccc([C@H]2CC(=O)C[C@@H](CCn3nnc4ccccc43)O2)cc1 | · | 0 | · | · | -12 | · | ·
COc1ccc(CNC(=O)C2CCN(S(=O)(=O)c3ccc(N4CCCC4=O)cc3)CC2)cc1 | · | 0 | -11 | · | -4 | -24 | ·
COc1ccc(S(=O)(=O)n2ccc(-c3cnc(-c4ccccc4)s3)n2)cc1 | -76 | 0 | -8 | -3 | 58* | -70 | 42
COC(=O)c1ccccc1NC(=O)c1nc(S(=O)(=O)Cc2ccccc2)ncc1Cl | · | 0 | -17 | -8 | 54* | · | 35
COc1ccc(-c2[nH][nH]c(=O)c2NC(=O)c2ccc(C)cc2)cc1 | · | 0 | -4 | · | -1 | · | ·
CC(C)(C)C(=O)OCc1ccc(C2=CC(=O)CC(C)(C)C2=O)cc1 | · | 0 | -8 | · | 82* | -11 | 82*
CN1C(=O)/C(=C\c2cc(N=Nc3ccccc3)ccc2O)SC1=S | -4 | 0 | -40 | -5 | 66* | · | 38*
Cc1ccc2cc3cc(C(=O)N4CCCCC4C)oc3nc2c1 (centres undefined) | 4 | 0 | -13 | -3 | 84* | 10 | 61*
O=C(CC1C[C@H](C(=O)N2CCOCC2)[C@@]2(CCC3CCCC3)c3[nH]c4ccccc4c3CCN2C1=O)NCCCn1ccnc1 (some centres undefined) | · | 0 | 4 | -1 | 69* | -2 | 64*
Cc1ccc(CNC(=O)c2ccc(N3CCC4(CC3)CC(c3ccccc3)=NO4)c(NC(=O)c3c(Cl)cccc3Cl)c2)cc1 | · | 0 | -6 | -1 | 63* | 22 | 21
COC(=O)c1cc([N+](=O)[O-])c(-n2cncn2)c([N+](=O)[O-])c1 | 2 | 0 | -19 | · | 57* | · | 29
O=C(CSc1nnc(-c2ccccc2O)n1Cc1ccccc1)NNC(=O)c1ccccc1O | -4 | 0 | 43 | -4 | 3 | 8 | ·
CCOc1cc(/C=N\Nc2nc(Nc3ccccc3)nc(N3CCOCC3)n2)ccc1OC(=O)c1ccco1 | -56 | 0 | 27 | 0 | 72* | 128 | 17
